From PubChem BioAssay AID1159580 (chemical genetic matrix, 2015)
Values joined by “and” are separate entries in the source; they are usually repeats but may differ in a detail not shown here. Equal values may be shown once. Hit rate of the full screen: of about 5,500 compounds, about 2,000 (36%) were called active. Not shown: some 18% with an inconclusive outcome. Rule as the data show it: active = normalized growth mostly below about 0.91 (no sharp cut-off); inconclusive = no clear call, values can overlap the other calls; inactive = mostly above about 0.92. The list shows a part of the results.

Assay: chemical genetic growth profiling, strain panel (AID 1159580);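 also: tested at 20 µM; growth read once vehicle control cultures reached saturation at 30 °C; 1 = growth at the plate median or of vehicle wells; lower values mean less growth of the strain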
Conditions: growth OD

Measured: normalized growth

CNCCCN1c2ccccc2CCc2ccccc21
inactive: S. cerevisiae deletion strains, locus YKL009W, strain mrt4, active compounds read low 1 | S. cerevisiae deletion strains, locus YKL068W, active compounds read low 1 | S. cerevisiae deletion strains, locus YKL085W, strain MDH1 (second series), active compounds read low 1.04 | S. cerevisiae deletion strains, locus YKL085W, strain MDH1, active compounds read low 1.04 | S. cerevisiae deletion strains, locus YKL160W, strain elf1, active compounds read low 1.03 | S. cerevisiae deletion strains, locus YKL190W, strain CNB1, active compounds read low 1 | S. cerevisiae deletion strains, locus YKR001C, strain vps1, active compounds read low 0.997 | S. cerevisiae deletion strains, locus YKR026C, strain gcn3, active compounds read low 1.01 | S. cerevisiae deletion strains, locus YKR091W, strain srl3, active compounds read low 1.01 | S. cerevisiae deletion strains, locus YLL001W, strain dnm1, active compounds read low 1.03 | S. cerevisiae deletion strains, locus YLL026W, active compounds read low 1.03 | S. cerevisiae deletion strains, locus YLL041C, strain sdh2, active compounds read low 1.01 | S. cerevisiae deletion strains, locus YLR027C, strain aat2, active compounds read low 1.03 | S. cerevisiae deletion strains, locus YLR039C, strain RIC1, active compounds read low 1.22 | S. cerevisiae deletion strains, locus YLR058C, strain SHM2, active compounds read low 1.01 | S. cerevisiae deletion strains, locus YLR102C, strain apc9, active compounds read low 1 | S. cerevisiae deletion strains, locus YLR113W, strain HOG1, active compounds read low 1.02 | S. cerevisiae deletion strains, locus YLR221C, strain rsa3, active compounds read low 0.978 | S. cerevisiae deletion strains, locus YLR258W, strain gsy2, active compounds read low 1 | S. cerevisiae deletion strains, locus YLR262C, strain YPT6 (second series), active compounds read low 1.09 | S. cerevisiae deletion strains, locus YLR262C, strain YPT6, active compounds read low 1.16 | S. cerevisiae deletion strains, locus YLR268W, strain sec22, active compounds read low 0.988 | S. cerevisiae deletion strains, locus YLR320W, strain mms22, active compounds read low 0.987 | S. cerevisiae deletion strains, locus YLR330W, strain CHS5, active compounds read low 1.01 | S. cerevisiae deletion strains, locus YLR342W, strain FKS1 (second series), active compounds read low 0.997 | S. cerevisiae deletion strains, locus YLR342W, strain FKS1, active compounds read low 1.04 | S. cerevisiae deletion strains, locus YLR357W, strain rsc2, active compounds read low 0.985 | S. cerevisiae deletion strains, locus YLR370C, strain arc18, active compounds read low 1.02 | S. cerevisiae deletion strains, locus YLR371W, strain rom2, active compounds read low 0.988 | S. cerevisiae deletion strains, locus YLR384C, strain iki3, active compounds read low 1.01 | S. cerevisiae deletion strains, locus YLR418C, strain cdc73, active compounds read low 0.938 | S. cerevisiae deletion strains, locus YML016C, strain PPZ1, active compounds read low 0.997 | S. cerevisiae deletion strains, locus YML032C, strain rad52, active compounds read low 0.999 | S. cerevisiae deletion strains, locus YML120C, strain ndi1, active compounds read low 1.04 | S. cerevisiae deletion strains, locus YML124C, strain tub3, active compounds read low 1 | S. cerevisiae deletion strains, locus YMR058W, strain fet3, active compounds read low 1.02 | S. cerevisiae deletion strains, locus YMR078C, strain ctf18, active compounds read low 1 | S. cerevisiae deletion strains, locus YMR125W, strain sto1, active compounds read low 0.985 | S. cerevisiae deletion strains, locus YMR129W, active compounds read low 1.01 | S. cerevisiae deletion strains, locus YMR205C, strain PFK2, active compounds read low 1.04 | S. cerevisiae deletion strains, locus YMR223W, strain ubp8, active compounds read low 0.983 | S. cerevisiae deletion strains, locus YMR231W, strain pep5, active compounds read low 1.01 | S. cerevisiae deletion strains, locus YMR263W, strain SAP30, active compounds read low 0.997 | S. cerevisiae deletion strains, locus YMR307W, strain GAS1, active compounds read low 1.1 and 0.99 | S. cerevisiae deletion strains, locus YNL067W, strain RPL9B, active compounds read low 0.998 | S. cerevisiae deletion strains, locus YNL071W, strain lat1, active compounds read low 0.994 | S. cerevisiae deletion strains, locus YNL128W, strain TEP1, active compounds read low 1.02 | S. cerevisiae deletion strains, locus YNL153C, strain GIM3, active compounds read low 0.989 | S. cerevisiae deletion strains, locus YNL175C, strain NOP13, active compounds read low 1 | S. cerevisiae deletion strains, locus YNL183C, strain NPR1, active compounds read low 0.959 | S. cerevisiae deletion strains, locus YNL197C, strain WHI3, active compounds read low 1 | S. cerevisiae deletion strains, locus YNL209W, strain ssb2, active compounds read low 1 | S. cerevisiae deletion strains, locus YNL224C, strain SQS1, active compounds read low 0.998 | S. cerevisiae deletion strains, locus YNL233W, strain BNI4, active compounds read low 0.985 | S. cerevisiae deletion strains, locus YNL248C, strain rpa49, active compounds read low 0.995 | S. cerevisiae deletion strains, locus YNL250W, strain rad50, active compounds read low 1.01 | S. cerevisiae deletion strains, locus YNL271C, strain bni1, active compounds read low 0.998 | S. cerevisiae deletion strains, locus YNL298W, strain CLA4, active compounds read low 0.998 | S. cerevisiae deletion strains, locus YNL307C, strain MCK1, active compounds read low 1 | S. cerevisiae deletion strains, locus YNL322C, strain KRE1 (second series), active compounds read low 1.02 | S. cerevisiae deletion strains, locus YNL322C, strain KRE1, active compounds read low 1.01 and 0.993 | S. cerevisiae deletion strains, locus YNR049C, strain mso1, active compounds read low 1.01 | S. cerevisiae deletion strains, locus YNR052C, strain pop2, active compounds read low 1.01 | S. cerevisiae deletion strains, locus YOL012C, strain htz1 0.655 | S. cerevisiae deletion strains, locus YOL147C, strain pex11, active compounds read low 1 | S. cerevisiae deletion strains, locus YOR001W, strain rrp6, active compounds read low 1.02 | S. cerevisiae deletion strains, locus YOR061W, strain CKA2, active compounds read low 1.01 | S. cerevisiae deletion strains, locus YOR069W, strain VPS5, active compounds read low 1.01 | S. cerevisiae deletion strains, locus YOR070C, strain gyp1, active compounds read low 1.01 | S. cerevisiae deletion strains, locus YOR080W, strain dia2, active compounds read low 1.03 | S. cerevisiae deletion strains, locus YOR083W, strain WHI5 (second series), active compounds read low 1.03 | S. cerevisiae deletion strains, locus YOR083W, strain WHI5, active compounds read low 1.02 | S. cerevisiae deletion strains, locus YOR106W, strain vam3, active compounds read low 1.06 | S. cerevisiae deletion strains, locus YOR136W, strain idh2, active compounds read low 0.999 | S. cerevisiae deletion strains, locus YOR144C, strain elg1, active compounds read low 1 | S. cerevisiae deletion strains, locus YOR184W, strain ser1, active compounds read low 1.03 | S. cerevisiae deletion strains, locus YOR231W, strain MKK1, active compounds read low 1.01 | S. cerevisiae deletion strains, locus YOR265W, strain rbl2, active compounds read low 1.02 | S. cerevisiae deletion strains, locus YOR270C, strain vph1, active compounds read low 0.961 | S. cerevisiae deletion strains, locus YOR290C, strain snf2, active compounds read low 0.981 | S. cerevisiae deletion strains, locus YOR316C, strain cot1, active compounds read low 1.01 | S. cerevisiae deletion strains, locus YPL051W, strain arl3, active compounds read low 1.01 | S. cerevisiae deletion strains, locus YPL055C, strain LGE1, active compounds read low 0.96 | S. cerevisiae deletion strains, locus YPL078C, strain atp4, active compounds read low 1.05 | S. cerevisiae deletion strains, locus YPL106C, strain sse1, active compounds read low 1.04 | S. cerevisiae deletion strains, locus YPL240C, strain hsp82, active compounds read low 1.01 | S. cerevisiae deletion strains, locus YPL241C, strain CIN2, active compounds read low 1.01 and 0.994 | S. cerevisiae deletion strains, locus YPL256C, strain CLN2, active compounds read low 1.01 | S. cerevisiae deletion strains, locus YPR119W, strain clb2, active compounds read low 1 | S. cerevisiae deletion strains, locus YPR141C, strain kar3, active compounds read low 1 | S. cerevisiae deletion strains, locus YPR163C, strain tif3, active compounds read low 0.989 | S. cerevisiae deletion strains, locus YPR167C, strain met16, active compounds read low 1.01 | S. cerevisiae deletion strains, strain wtn01, active compounds read low 0.985 | S. cerevisiae strains, strain wild type, active compounds read low 1.01
